In the supplement of paper PMC7366291:
Counter-ions that a name gives are not always drawn. ± gives the standard deviation of the averaged measurements.

The molecules below were run on Danio rerio Tg(wt1b:EGFP) embryo, pronephros (assay: fraction of imaged embryos annotated as normal kidney; higher = less nephrotoxic; extreme values may be limits of the assay). Conditions: 25 µM; exposure: 24-48 hpf.
Method in brief: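 The value given is the share of embryos in each treatment scored as having a normal kidney. To obtain it, dechorionated Tg(wt1b:EGFP) zebrafish embryos were treated from 24 to 48 hpf at 28.5°C with 25 μM compound in 0.5% DMSO, in 5 mM HEPES-buffered E3 with 0.003% PTU. Pronephroi were imaged by widefield fluorescence (470 nm, 10 z-slices), and every embryo was annotated by hand from maximum projections.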

`CCCCOc1cc(C(=O)NCCN(CC)CC)c2ccccc2n1` [Dibucaine] and `CN1C(C(=O)Nc2ccccn2)=C(O)c2sccc2S1(=O)=O` [Tenoxicam] are the same in “fraction of imaged embryos annotated as normal kidney” value (shortened to “fraction of imaged embryos annotated”): 0.917 for the first, 0.917 for the second.

First: C#CCN(C)Cc1ccccc1 [Pargyline hydrochloride]
Second: CC(C)(C)NC(=O)[C@@H]1C[C@@H]2CCCC[C@@H]2CN1C[C@@H](O)[C@H](Cc1ccccc1)NC(=O)[C@H](CC(N)=O)NC(=O)c1ccc2ccccc2n1 [Saquinavir mesylate]
The “fraction of imaged embryos annotated” value of the first is lower: 0.833 for the first, 0.909 for the second.

For `CC(=O)N(CC(O)CN(C(C)=O)c1c(I)c(C(=O)NCC(O)CO)c(I)c(C(=O)NCC(O)CO)c1I)c1c(I)c(C(=O)NCC(O)CO)c(I)c(C(=O)NCC(O)CO)c1I` (stereo not given) [Iodixanol], the “fraction of imaged embryos annotated” value was 0.917.

What follows are molecules tested on Danio rerio Tg(wt1b:EGFP) embryo, pronephros (assay: pronephric angle neck segment to proximal convoluted tubule (mean of left and right), fold change vs DMSO control; higher = larger pronephric angle). Conditions: 25 µM; exposure: 24-48 hpf.
Method in brief: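 Using a Fiji macro, distances and angles were calculated from 16 reference points set by hand on maximum projections of pronephroi imaged dorsally (470 nm, 10 z-slices) in agarose-filled 96-well plates. The dechorionated Tg(wt1b:EGFP) zebrafish embryos had received 25 μM compound in 0.5% DMSO in HEPES-buffered E3 with 0.003% PTU from 24 to 48 hpf at 28.5°C. Values more than 2 SD from a feature's mean were excluded. Each feature appears as a fold change over the mean of DMSO-treated embryos from the same day.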

First: CC(C)Nc1cccnc1N1CCN(C(=O)c2cc3cc(NS(C)(=O)=O)ccc3[nH]2)CC1 [Delavirdine]
Second: OCC(O)CN1CCN(c2ccccc2)CC1 (racemic) [Dropropizine (R,S)]
The “pronephric angle neck segment” value of the first is lower: 0.921 ± 0.045 for the first, 1.03 ± 0.038 for the second.

`O=C(C1CCCCC1)N1CC(=O)N2CCc3ccccc3C2C1` (stereo not given) [Praziquantel] and `N=C(N)N1CCc2ccccc2C1` [Debrisoquin sulfate] are within error of each other in “pronephric angle neck segment” value: 1.02 ± 0.057 for the first, 1.01 ± 0.01 for the second.

`Nc1cc(N2CCCCC2)nc(N)[n+]1[O-]` [Minoxidil] and `Cc1ccsc1/C=C/C1=NCCCN1C` [Morantel tartrate] are within error of each other in “pronephric angle neck segment” value: 0.99 ± 0.065 for the first, 1.01 ± 0.019 for the second.

`CC(NCCC(c1ccccc1)c1ccccc1)c1ccccc1` (stereo not given) [Fendiline hydrochloride] and `CN(C)CCN(Cc1ccccc1)c1ccccn1` [Tripelennamine hydrochloride] are within error of each other in “pronephric angle neck segment” value: 1 ± 0.036 for the first, 1.1 ± 0.083 for the second.

`C=CCN1CCCC1CNC(=O)c1cc2nn[nH]c2cc1OC` (stereo not given) [Alizapride hydrochloride] and `CCN1CCC[C@H]1CNC(=O)c1c(O)c(Cl)cc(Cl)c1OC` [Raclopride] are the same in “pronephric angle neck segment” value: 1.02 ± 0.049 for the first, 1.02 ± 0.12 for the second.

Compared with `CCOc1ccccc1OCC1CNCCO1` (stereo not given) [Viloxazine hydrochloride], `C#CCN(C)Cc1ccccc1` [Pargyline hydrochloride] is lower in “pronephric angle neck segment” value: 1.04 ± 0.062 for the first, 0.95 ± 0.015 for the second.

`CC(=O)[C@H]1CC[C@H]2[C@@H]3CCC4=CC(=O)CC[C@]4(C)[C@H]3CC[C@]12C` [Progesterone] and `C=C1C[C@H]2[C@@H]3C=C(C)C4=CC(=O)CC[C@]4(C)[C@H]3CC[C@]2(C)[C@@]1(OC(C)=O)C(C)=O` [Melengestrol acetate] are within error of each other in “pronephric angle neck segment” value: 1.2 ± 0.12 for the first, 1.02 ± 0.066 for the second.

First: Oc1c(I)cc(Cl)c2cccnc12 [Clioquinol]
Second: CC(C)Cn1cnc2c(N)nc3ccccc3c21 [Imiquimod]
The “pronephric angle neck segment” value of the first is higher: 1.59 ± 0.077 for the first, 0.978 ± 0.037 for the second.

`CC(=O)N(CC(O)CO)c1c(I)c(C(=O)NCC(O)CO)c(I)c(C(=O)NCC(O)CO)c1I` (stereo not given) [Iohexol] and `CC(=O)N(CC(O)CN(C(C)=O)c1c(I)c(C(=O)NCC(O)CO)c(I)c(C(=O)NCC(O)CO)c1I)c1c(I)c(C(=O)NCC(O)CO)c(I)c(C(=O)NCC(O)CO)c1I` (stereo not given) [Iodixanol] are within error of each other in “pronephric angle neck segment” value: 0.962 ± 0.069 for the first, 1 ± 0.048 for the second.

Going from `Clc1ccc(C(Cn2ccnc2)OCc2c(Cl)cccc2Cl)c(Cl)c1` (stereo not given) [Isoconazole] to `CC(C)(Oc1ccc(CCNC(=O)c2ccc(Cl)cc2)cc1)C(=O)O` [Bezafibrate], the “pronephric angle neck segment” value falls from 1.64 ± 0.076 to 0.966 ± 0.0086.

Compared with `CC[C@H](c1ccc(O)cc1)[C@@H](CC)c1ccc(O)cc1` [Hexestrol], `Cc1ccc(C(=O)c2ccc(CC(=O)O)n2C)cc1` [Tolmetin sodium salt dihydrate] is lower in “pronephric angle neck segment” value: 1.22 ± 0.08 for the first, 1 ± 0.075 for the second.

`Cc1cccn2c(=O)c(-c3nnn[nH]3)cnc12` [Pemirolast potassium] and `c1ccc(CNc2ncnc3nc[nH]c23)cc1` [Aminopurine, 6-benzyl] are within error of each other in “pronephric angle neck segment” value: 0.99 ± 0.042 for the first, 1.02 ± 0.019 for the second.

Compared with `CC[N+](C)(CC)CCC[n+]1c(-c2ccccc2)c2cc(N)ccc2c2ccc(N)cc21` [Propidium iodide], `CCCCOc1cc(C(=O)NCCN(CC)CC)c2ccccc2n1` [Dibucaine] is higher in “pronephric angle neck segment” value: 0.959 ± 0.036 for the first, 1.007 ± 0.0089 for the second.

`CC(C)(O/N=C(\C(=O)N[C@@H]1C(=O)N2C(C(=O)[O-])=C(C[n+]3ccccc3)CS[C@H]12)c1csc(N)n1)C(=O)O` [Ceftazidime pentahydrate] and `CO/N=C(\C(=O)N[C@@H]1C(=O)N2C(C(=O)O)=C(COC(N)=O)CS[C@H]12)c1ccco1` [Cefuroxime sodium salt] are within error of each other in “pronephric angle neck segment” value: 0.961 ± 0.018 for the first, 0.985 ± 0.025 for the second.

`CNCCc1ccccn1` [Betahistine mesylate] and `CN1C(C(=O)Nc2ccccn2)=C(O)c2sccc2S1(=O)=O` [Tenoxicam] are within error of each other in “pronephric angle neck segment” value: 0.9697 ± 0.0079 for the first, 0.999 ± 0.028 for the second.

`COc1cc(C(=O)OCCCN2CCCN(CCCOC(=O)c3cc(OC)c(OC)c(OC)c3)CC2)cc(OC)c1OC` [Dilazep dihydrochloride] and `COCCOC(=O)C1=C(C)NC(C)=C(C(=O)OC(C)C)C1c1cccc([N+](=O)[O-])c1` (stereo not given) [Nimodipine] are within error of each other in “pronephric angle neck segment” value: 1.08 ± 0.089 for the first, 0.954 ± 0.049 for the second.

`CCC(C)(C)c1ccc(CC(C)CN2C[C@@H](C)O[C@@H](C)C2)cc1` (stereo not given in full) [Amorolfine hydrochloride] and `CC(C)(C)NC(=O)[C@@H]1C[C@@H]2CCCC[C@@H]2CN1C[C@@H](O)[C@H](Cc1ccccc1)NC(=O)[C@H](CC(N)=O)NC(=O)c1ccc2ccccc2n1` [Saquinavir mesylate] are within error of each other in “pronephric angle neck segment” value: 0.983 ± 0.05 for the first, 0.977 ± 0.016 for the second.

First: CO[C@@]1(NC(=O)CSCC#N)C(=O)N2C(C(=O)O)=C(CSc3nnnn3C)CS[C@@H]21 [Cefmetazole sodium salt]
Second: CC(=O)OCC1=C(C(=O)O)N2C(=O)[C@@H](NC(=O)Cc3cccs3)[C@H]2SC1 [Cephalothin sodium salt]
The “pronephric angle neck segment” value of the first is lower: 0.944 ± 0.042 for the first, 1.02 ± 0.028 for the second.

`COc1ccc2c3c1O[C@H]1C[C@@H](O)C=C[C@@]31CCN(C)C2` [Galanthamine hydrobromide] and `Cc1noc(NS(=O)(=O)c2ccc(N)cc2)c1C` [Sulfisoxazole] are within error of each other in “pronephric angle neck segment” value: 0.964 ± 0.029 for the first, 0.97 ± 0.044 for the second.

Going from `CC1=C(/C=C/C(C)=C/C=C/C(C)=C/C(=O)O)C(C)(C)CCC1` [Retinoic acid] to `C[C@H]1O[C@H](O[C@H]2[C@H](O)[C@@H](O)[C@@H](O[C@H]3[C@H](O)[C@@H](O)C(O)O[C@@H]3CO)O[C@@H]2CO)[C@H](O)[C@@H](O)[C@@H]1N[C@H]1C=C(CO)[C@@H](O)[C@H](O)[C@H]1O` (stereo not given in full) [Acarbose], the “pronephric angle neck segment” value falls from 1.67 ± 0.033 to 1.02 ± 0.014.
